# Results as given in PubChem BioAssay (Tox21).
# Inconclusive results are not listed. Where a call stands in place of a potency, no number is given. A number with no mark means an inactive call. The source made the active and inactive calls. Unless noted, calls come from the whole dose curve; as a rule, active = well fitted curve in the direction sought with a large enough effect in the repeat runs; inconclusive = weak or mixed curves; inactive = no such curve, though single readings can be large; an effect the other way counts as inactive or inconclusive.
# Key:
# [1] = molecular target: Retinoic acid receptor RXR-alpha (Homo sapiens) (UniProt P19793); experiment: qHTS assay to identify small molecule agonists of the RXR signaling pathway (AID 1159527; calls by dose curve; note: nearly all actives have a fitted effect of over 35% in size)
# Chain of Retinoic acid receptor RXR-alpha (Homo sapiens) (P19793 whole entry, looked up): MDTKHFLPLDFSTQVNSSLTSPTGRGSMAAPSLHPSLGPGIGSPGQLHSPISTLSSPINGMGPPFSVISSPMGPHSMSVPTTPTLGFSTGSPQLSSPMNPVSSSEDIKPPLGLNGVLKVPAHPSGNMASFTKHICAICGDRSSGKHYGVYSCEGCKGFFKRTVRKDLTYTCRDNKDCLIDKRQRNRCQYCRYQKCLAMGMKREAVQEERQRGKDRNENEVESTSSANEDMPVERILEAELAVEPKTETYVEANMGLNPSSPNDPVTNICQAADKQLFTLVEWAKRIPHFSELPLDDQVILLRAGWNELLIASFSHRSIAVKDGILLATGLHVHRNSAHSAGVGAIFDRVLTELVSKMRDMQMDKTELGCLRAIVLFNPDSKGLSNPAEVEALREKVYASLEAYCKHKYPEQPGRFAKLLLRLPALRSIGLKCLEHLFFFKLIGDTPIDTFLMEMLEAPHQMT
# How it was run: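 Cells plated at 2,000/well, rested 5 hr at 37 C, pin-dosed with DMSO compound solutions, incubated 16 hr, then loaded with B/G FRET substrate for 2 hr at RT before dual-emission fluorescence reading.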
# [2] = qHTS assay to identify small molecule agonists of the RXR signaling pathway - cell viability counter screen (AID 1159529);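 note: HEK 293T cells carrying an RXR-alpha UAS beta-lactamase reporter; series mostly up to about 77 µM; nearly all actives have a fitted effect of over 50% in size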
# How it was run: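 Steps: seed RXR-alpha-UAS-bla HEK 293T cells in assay medium containing 2% charcoal-stripped FBS; incubate 5 hr; add compounds in DMSO; incubate 16 hr at 37 C; after the bla read, add CellTiter-Glo and read luminescence at 30 min.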
# [3] = qHTS assay to identify small molecule antagonists of the retinoid acid receptor (RAR) signaling pathway - cell viability counter screen (AID 1159551); note: nearly all actives have a fitted effect of over 35% in size
# How it was run: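 Seed C3RL4 cells; next day add compound, then retinol to 1 uM final; incubate 6 h at 37 C; add CellTiter-Glo; read luminescence after 30 min at RT.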
smiles,measurement,setting,value
C=CCCCCCCCCCCCC,Potency,[1],inactive
same,outcome,[2],inactive
same,outcome,[3],inactive
C[C@H](CCC(=O)O)[C@H]1CC[C@H]2[C@@H]3C(=O)C[C@@H]4CC(=O)CC[C@]4(C)[C@H]3CC(=O)[C@]12C,Potency,[1],inactive
same,outcome,[2],inactive
same,outcome,[3],inactive
COC(=O)CCc1ccc(OCC(O)CNC(C)C)cc1 (centres undefined),Potency,[1],inactive
same,outcome,[2],inactive
C=COCCOCCOCCOC=C,Potency,[1],inactive
same,outcome,[2],inactive
same,outcome,[3],inactive
COc1cc2c(cc1OC)[C@@H]1CC(=O)[C@@H](CC(C)C)CN1CC2,Potency,[1],inactive
same,outcome,[2],inactive
same,outcome,[3],inactive
O=C(CS(=O)Cc1ccco1)NC/C=C\COc1cc(CN2CCCCC2)ccn1 (centres undefined),Potency,[1],inactive
same,outcome,[2],inactive
CCn1ccc(NS(=O)(=O)c2ccc(N)cc2)nc1=O,Potency,[1],inactive
same,outcome,[2],inactive
C=C(C)C1CCC(C)(O)CC1 (centres undefined),Potency,[1],inactive
same,outcome,[2],inactive
COc1cc(NS(=O)(=O)c2ccc(N)cc2)nc(OC)n1,Potency,[1],inactive
same,outcome,[2],inactive
O=C(O)Cc1cn(-c2ccccc2)nc1-c1ccc(Cl)cc1,Potency,[1],inactive
same,outcome,[2],inactive
same,outcome,[3],inactive
CCCCCCCC/C=C\CCCCCCCC(=O)OCCCC,activation,[1],2.43% [at 15.8 µM]
same,"activity change, negative = cytotoxicity",[2],1.56% [at 15.8 µM]
same,"activity change, negative = cytotoxicity",[3],-0.376% [at 19 µM]
OCCN(CCO)c1cccc(Cl)c1,Potency,[1],inactive
same,outcome,[2],inactive
same,outcome,[3],inactive
CCCCC(CC)COCCO (centres undefined),Potency,[1],inactive
same,outcome,[2],inactive
CCC(C)NC(N)=O (centres undefined),Potency,[1],inactive
same,outcome,[2],inactive
same,outcome,[3],inactive
CCC(C=O)CC,Potency,[1],inactive
same,outcome,[2],inactive
CC(C)N(c1ccccc1)C(C)C,Potency,[1],inactive
same,outcome,[2],inactive
OCCC(F)(F)C(F)(F)C(F)(F)C(F)(F)C(F)(F)C(F)(F)C(F)(F)C(F)(F)F,Potency,[1],inactive
same,outcome,[2],inactive
O=C1CC(c2ccc(Cl)cc2)CC(=O)N1,Potency,[1],inactive
same,outcome,[2],inactive
same,outcome,[3],inactive
C=C(C)C(=O)OCCNC(C)(C)C,Potency,[1],inactive
same,outcome,[2],inactive
same,outcome,[3],inactive
CC/C=C\CC1=C(C)CCC1=O,Potency,[1],inactive
same,outcome,[2],inactive
same,outcome,[3],inactive
CC(C)CCCCOC(=O)c1ccccc1C(=O)OCCCCC(C)C,Potency,[1],inactive
same,outcome,[2],inactive
Cc1cccc(OCC(O)CNC(C)(C)C)c1C (centres undefined),Potency,[1],inactive
same,outcome,[2],inactive
same,outcome,[3],inactive
Cc1ccccc1OCC(O)CO (centres undefined),Potency,[1],inactive
same,outcome,[2],inactive
same,outcome,[3],inactive
N#Cc1ccc(C(=O)O)cc1,Potency,[1],inactive
same,outcome,[2],inactive
CN(C)c1ccc(C=O)cc1,Potency,[1],inactive
same,outcome,[2],inactive
same,outcome,[3],inactive
